# Measurements taken from ChEMBL document CHEMBL4513216, “Probing the Open Global Health Chemical Diversity Library for Multistage-Active Starting Points for Next-Generation Antimalarials” (ACS Infect Dis, 2020).
# The whole screen tested about 65,000 compounds, of which about 2,100 (3.2%) showed an effect of 50% or more. The median lay at about -52%. This is one part of a sample in which strong results are shown more often than they occur.
# Tested on: Plasmodium falciparum
# Assay: Screen against P. falciparum Asexual Blood Stage (ABS), at 5uM
# Assay type: functional, Dd2
# Conditions: tested at 5 uM
row,SMILES,INHIBITION [%]
1,CC(C)C(=O)N1CCCC2(CCCN2CC2CCCC2)C1 (stereo not drawn),62
2,CCc1cc(N(C)Cc2noc(CC(C)C)n2)ncn1,-78.3
3,CC(C(=O)NCc1ccco1)N1CCN(Cc2nccn2C)CC1 (stereo not drawn),-35.6
4,O=S(=O)(c1ccccc1F)N1CCCC(c2nccs2)C1 (stereo not drawn),-129
5,COc1cccc(CCC(=O)N2CCC[C@@H](N)[C@@H]2c2ccccc2F)c1,68
6,Cn1ccnc1C(=O)N1CCC2(CCCN2CC2CC2)CC1,-104
7,O=C(Cc1ccccn1)N1CCc2c(O)nc(-c3cnccn3)nc2C1,-157
8,c1ccc(N2CCC(NCc3cccc4cn[nH]c34)C2)cc1 (stereo not drawn),-37.2
9,CCn1ccc(-c2cc(NCCCOc3ccccc3C)nc(C)n2)n1,-2.89
10,Cc1ccc(S(=O)(=O)c2ncccc2CN2CCN(CCO)CC2)cc1,-44.3
11,CC(=O)N1CCCC(c2ccc(Cc3ccccc3)cn2)C1 (stereo not drawn),60.4
12,O=C(Nc1cnn(COc2ccc(F)cc2Cl)c1)C1CC1,67.2
13,COc1ccccc1Cc1nnc(SCCS(C)(=O)=O)o1,-75.9
14,Cc1oc(-c2ccsc2)nc1CN1CCCC(c2ccnn2C)C1 (stereo not drawn),-72.5
15,COc1ccc(C(C)CCNC2CCN(c3ccccn3)CC2)cc1 (stereo not drawn),68.2
16,CN(C)Cc1ccnc(C2CCCN2Cc2ccc3ncccc3c2)n1 (stereo not drawn),42
17,CN(C)CCn1ccnc1C1CCCN(c2nccc3ccccc23)C1 (stereo not drawn),57.4
18,CC1=N[C@@]2(CC[C@@H]3CN(Cc4ccc(C)cc4)C[C@@H]32)C(=O)N1CC1CC1,30.2
19,CN(C)C(=O)NC[C@@H]1OC[C@H]2CN(Cc3cccc(F)c3)CC[C@H]21,-66.7
20,N#Cc1ccc(CN2CC3(CCCCN3c3cccnc3)CC2=O)cc1 (stereo not drawn),7.75
21,CS(=O)(=O)NCCN(CCCO)C1CCc2ccccc21 (stereo not drawn),-55.5
22,CCN(CC1CN(Cc2cccc(C#N)c2)CCO1)c1cccnn1 (stereo not drawn),-83.6
23,CCn1c(=O)c2sccc2n(CC(=O)Nc2cccc(Cl)c2)c1=O,-40
24,Cc1ncccc1CNCC1CCN(CC(O)c2ccccc2)CC1 (stereo not drawn),31.4
25,CCN1CC2(CNCCN(C(=O)Nc3ccccc3)C2)CC1=O (stereo not drawn),53.7

row,SMILES,INHIBITION [%]
1,CC1=N[C@@]2(CC[C@@H]3CN(Cc4ccccc4)C[C@@H]32)C(=O)N1CC1CC1,17.7
2,Cc1nc(CNCC2CN(C)CCO2)cs1 (stereo not drawn),-102
3,CC(C)(CNC1CCCN(Cc2ccccc2F)C1)CN1CCOCC1 (stereo not drawn),56.4
4,COCCOCC1(CNCc2ccc(F)cc2)C[C@@H](O)[C@@H](O)C1 (stereo partly drawn),63.6
5,CCN(C)C1COC2(CCN(C(=O)c3ccc(Cl)cc3)CC2)C1 (stereo not drawn),2.64
6,CCS(=O)(=O)Nc1ccc2oc(C)c(C(=O)OC)c2c1,-54.7
7,O=C(NCCN1CCOCC1)c1ccnn1-c1ccc2ccccn12,-33.3
8,COc1ccc(CNCCn2c(C)nc3ccccc32)cc1O,-82.4
9,CCOC(=O)C1CCN(C(=O)CN2CCCC2c2ccccc2C)CC1 (stereo not drawn),28.2
10,O=C(c1ccc2[nH]ccc2c1)N1CCCSCC1CN1CCCC1 (stereo not drawn),21.3
11,CC(NC1(CNS(C)(=O)=O)CCCC1)c1ccccc1 (stereo not drawn),68.9
12,COc1cc(OC)cc(C(=O)Nc2ncnc3c2CCC3)c1,-80.8
13,Cc1nccn1[C@@H]1CC[C@@H](N(C)S(=O)(=O)c2cccc(F)c2)[C@H]1O,-107
14,Cc1ccc(S(=O)(=O)N2CCN(C)c3ccncc32)cc1F,61.6
15,Cc1nc(NC(=O)NCc2cccnc2NCCN(C)C)sc1C,-8.39
16,Cn1cc(CN2CC[C@@H]3[C@@H]2CCN3Cc2ccc3c(c2)OCO3)cn1,-88.4
17,COc1ccc(C(=O)NCc2ccco2)nn1,-126
18,Cn1ccc(C(=O)NC2CCC23CCN(Cc2nccs2)CC3)c1 (stereo not drawn),-44.3
19,O=C([C@@H]1Cc2[nH]cnc2CN1C(=O)NC1CCCCC1)N1CCCC1,-56.1
20,COc1cc(F)c(NC(=O)N(C)Cc2cc(C)on2)cc1F,-69.1
21,Cc1ccc(CNCc2c[nH]nc2C(C)(C)C)c(OC2CCOC2)c1 (stereo not drawn),57
22,Fc1ccc(Nc2ccc(C3CCN(Cc4ncc[nH]4)CC3)nc2)nc1,63.1
23,Cc1ncnc(N2CCCN(c3nc4ccccc4s3)CC2)c1C,-442
24,CCc1nc(C2NC3(CCCC3)C(=O)N2CC2CC2)cs1 (stereo not drawn),-67.6
25,OCCN1CCOC2(CCCN(c3cccc(F)c3)C2)C1 (stereo not drawn),-22.5

row,SMILES,INHIBITION [%]
1,COc1ccccc1C(NCc1ccc(SC)cc1)c1nccn1C (stereo not drawn),69.7
2,O=C(N[C@@H]1CCCNC1)C1(Oc2ccc(Cl)cc2)CCNCC1,-14.3
3,CC(=O)Nn1ccc2c(nnc3c(-c4ccccc4)cnn32)c1=O,-65.6
4,Cc1nn(C)c2nc(-c3ccccn3)nc(NCCC3CCCN3C)c12 (stereo not drawn),-35.5
5,Cc1cc(NC(=O)CN2CCCC2Cn2nc(C)nc2C)n(C)n1 (stereo not drawn),-142
6,CCC(CC)C(=O)NCCC(=O)N1CCN(c2ccccn2)CC1,-123
7,O=C(Cn1cc(I)cn1)N1CCCCCC1,-34.7
8,CCCn1nccc1NC(=O)CN1CCc2cnc(C(C)C)nc2C1,-4.64
9,CCC[C@@H]1CN(Cc2cc3c(cc2OC)OCO3)C[C@H]1C(=O)O,-43.7
10,Cc1noc(C)c1CC(=O)N1CCCN(C)c2ccc(Cl)cc21,-70.5
11,CS(=O)(=O)NCCCN1CCCC1Cc1ccccc1 (stereo not drawn),-29
12,CCNC(=O)[C@@H]1C[C@H](N)CN1c1cc(CC)nc(N(C)C)n1,-67.6
13,CCSc1ncc(-c2cc(C3CC3)nc(N)c2C#N)cn1,4.79
14,CC(Nc1ncnc2c1CCNCC2)c1nc2c(s1)CCCC2 (stereo not drawn),9.93
15,CCN(Cc1ccncc1)C(=O)CCn1c(C)cc2ccccc21,56.5
16,Cc1nc(CN2CCCN(CCOc3ccc(C#N)cc3)CC2)no1,-71.7
17,Cc1nn(C)cc1S(=O)(=O)NCC(c1ccccc1)N1CCCCCC1 (stereo not drawn),12.9
18,NC1CCCCN(Cc2cc(C3CCCCC3)no2)C1 (stereo not drawn),62
19,CS(=O)(=O)N1C[C@@H]2COC[C@]2(CN2CCOCC2)C1,-107
20,CCS(=O)(=O)c1ncc(CN(C)C)n1Cc1ccccc1,-37.3
21,CCN1CCOC(CNCc2ccccc2OCc2cccnc2)C1 (stereo not drawn),28.1
22,COCC(=O)N(C)Cc1nc(N2CCCC2)ncc1-c1ccncc1,-9.28
23,Cn1cc(Cl)cc1C(=O)N1CCN(Cc2cccs2)CC1,7.04
